Compound activity from PubChem.
USP30 block: human USP30 deubiquitinase inhibition; AID 1645860; inhibition, % at 25 µM; purified USP30, Ub-rhodamine cleavage fluorescence; Q70CQ3; 47,000 tested, 5.3% active
Target sequence (Q70CQ3 whole entry, looked up): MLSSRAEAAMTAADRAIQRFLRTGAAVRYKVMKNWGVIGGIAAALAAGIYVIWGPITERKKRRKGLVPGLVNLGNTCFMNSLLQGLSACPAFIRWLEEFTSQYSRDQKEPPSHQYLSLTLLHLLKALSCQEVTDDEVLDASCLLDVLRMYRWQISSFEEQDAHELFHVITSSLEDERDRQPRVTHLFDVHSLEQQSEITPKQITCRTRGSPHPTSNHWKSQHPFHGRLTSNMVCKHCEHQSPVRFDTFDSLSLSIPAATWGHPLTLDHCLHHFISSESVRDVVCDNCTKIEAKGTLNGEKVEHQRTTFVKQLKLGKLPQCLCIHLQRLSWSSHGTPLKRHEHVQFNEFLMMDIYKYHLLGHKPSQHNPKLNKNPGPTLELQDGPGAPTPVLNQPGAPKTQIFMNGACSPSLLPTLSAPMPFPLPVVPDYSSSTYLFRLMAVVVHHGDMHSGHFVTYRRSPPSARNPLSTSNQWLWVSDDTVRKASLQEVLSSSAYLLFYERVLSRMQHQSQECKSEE
USP17 inh: blocks human USP17 ubiquitin-rhodamine cleavage. A8MUK1. purified USP17, Ub-rhodamine cleavage fluorescence, 3 h. inhibition, % at 50 µM. 47,000 tested, 6.5% active. AID 1645855
An asterisk follows results filed as active. This is a sample that favours compounds with a hit; in the whole collection about 9.6% have one here. Rule as the data show it: active = inhibition above about 30%; inactive = the rest.

Screening Cc1noc(Cn2ccc3ccn(Cc4cccnc4)c3c2=O)n1 returned USP30 block 1 and USP17 inh 9.
Cc1nc(SCC(=O)c2ccc(F)cc2)c2oc3ccccc3c2n1 was read as USP30 block 5 and USP17 inh 8.
O=S(=O)(Nc1cc(-c2ccncc2)no1)c1ccc(F)cc1F was read as USP30 block -2.
Cc1c(-c2nsc(NC(=O)c3ccc(Cl)cc3)n2)nnn1-c1ccccc1F was read as USP30 block 86* and USP17 inh 39*.
Screening Cc1ncc(C(=O)NCc2ccc3c(c2)OCO3)c(C)n1 returned USP30 block 3 and USP17 inh -1.
For O=C1COc2ccc(NC(=O)c3cnn(Cc4ccccc4)c3)cc2N1 the results were USP30 block 19 and USP17 inh 63*.
`Cc1cccc(Nc2nccnc2C2CCCN2C(=O)c2ncoc2C)n1` (stereo not drawn) gave USP30 block 11 and USP17 inh 6.
For O=C(Cc1ccc(Br)cc1)Nc1ccc2c(c1)OCO2 the results were USP30 block 3 and USP17 inh 44*.
`O=C(C1CCOCC1)N1CCCCCC1C1CCN(Cc2nnnn2C2CC2)CC1` (stereo not drawn) gave USP30 block -25 and USP17 inh -4.
Screening COc1cccc(NC(=O)Nc2ccc3nc4n(c(=O)c3c2)CCCC4)c1 returned USP30 block 27 and USP17 inh 34*.
`CCCCN1C(=O)C2C(C(=O)Nc3ccc(Oc4ccccc4)cc3)C3C=CC2(O3)C1C(=O)NC1CCCCC1` (stereo not drawn) gave USP30 block 11 and USP17 inh 2.
Screening CC(NC(=O)Cc1cccc2ccccc12)c1ccc(Cl)cc1 (stereo not drawn) returned USP30 block -11 and USP17 inh 3.
Screening CCOc1ccc(-c2ccc3nnc(SCC(=O)Nc4cccc(C(C)=O)c4)n3n2)cc1 returned USP30 block 48* and USP17 inh 61*.
For Cc1cc(C)n(-c2ccc(C(=O)Nc3cccc(Cl)c3C)nn2)n1 the results were USP30 block 1 and USP17 inh 16.
Screening COc1ccc(C(=O)Nc2ccc3nc(C)c(C)nc3c2)cc1 returned USP30 block -10 and USP17 inh -5.
CC(C)[C@@](O)(C(=O)OC[C@@H]1CCN2CCC[C@@H]12)[C@@H](C)O was read as USP30 block -58 and USP17 inh -21.
`Cc1cc(N2CC(C)OC2=O)nc(C2CCN(C(=O)C(C)(C)C)CC2)n1` (stereo not drawn) gave USP30 block 16 and USP17 inh 10.
For COc1cc([C@@H]2c3cc4c(cc3[C@H](O)[C@H]3COC(=O)[C@@H]23)OCO4)cc(OC)c1OC the results were USP30 block 71* and USP17 inh 63*.
Screening CCOc1cc(=O)c(C(=O)N2CCCCC2)nn1-c1ccc(C)cc1 returned USP30 block 16 and USP17 inh 9.
For O=C(Cc1ccccc1)N1CCC2(CC1)CN(Cc1cccnc1)CC21CCNC1=O (stereo not drawn) the results were USP30 block -12 and USP17 inh -10.
Screening O=C(NCCN1CCCCC1)c1[nH]nc2c1COc1ccccc1-2 returned USP30 block 22 and USP17 inh 9.
Screening CC[C@H](C)[C@@H](NC(=O)c1ccc2nc(-n3cccc3)sc2c1)C(=O)O returned USP30 block -23 and USP17 inh -21.
`CN(C)C(=O)c1cc(C2CCN(C(=O)c3ccc4c(c3)OCCO4)C2)nc2ccccc12` (stereo not drawn) gave USP30 block -9 and USP17 inh -2.
For O=C(COC(=O)C(Cc1c[nH]c2ccccc12)NC(=O)c1ccc(F)cc1)NCc1ccc(F)cc1 (stereo not drawn) the results were USP30 block -3 and USP17 inh 9.
For CCOc1ccc(-n2nnnc2SCC(=O)c2ccc(Br)cc2)cc1 the results were USP30 block 12 and USP17 inh 12.
`O=C(Cn1c(=O)ccn(Cc2cccc(F)c2)c1=O)Nc1ccc(F)cc1` gave USP30 block 13 and USP17 inh 16.
`CCn1c(SCC(=O)Nc2cc(Cl)cc(Cl)c2)nnc1-c1cnccn1` gave USP30 block -32 and USP17 inh 2.
For CCn1c(COC(=O)c2cccc(C)c2)nc2cc(S(=O)(=O)N3CCCCC3)ccc21 the results were USP30 block 11 and USP17 inh 1.
`COc1cccc(OCCCn2c(C(C)NC(=O)c3ccco3)nc3ccccc32)c1` (stereo not drawn) gave USP30 block -8 and USP17 inh 51*.
`Cc1ccc2c(c1)[nH]c1c(N3CCc4ccccc4C3)ncnc12` gave USP30 block -53 and USP17 inh 43*.
Cc1nc2nc(CN(C(=O)COc3ccccc3)c3ccccc3)nn2c(C)c1Cl was read as USP30 block 36* and USP17 inh 4.
c1ccc(-c2cc3nc(NCCc4ccncc4)ccn3n2)cc1 was read as USP30 block 2 and USP17 inh 0.
`O=C(Cn1nc2ccc(C(=O)NCc3ccccc3)cn2c1=O)Nc1ccc2c(c1)OCO2` gave USP30 block -22 and USP17 inh 52*.
Screening COc1ccc2nc(N3CC(C(=O)N4CCC5(CC4)OCCO5)C3)sc2c1 returned USP30 block -1 and USP17 inh -8.
Screening Cc1cccc(CNS(=O)(=O)c2ccc3c(c2)NC(=O)CCS3)c1 returned USP30 block -1 and USP17 inh 0.
O=C(NCCN1CCN(C(=O)c2c(F)cccc2F)CC1)C(=O)Nc1ccc(F)cc1 was read as USP30 block 8 and USP17 inh -1.
CC(=O)Nc1ccc(C(=O)OCc2cc(=O)n3c4c(sc3n2)CCCC4)cc1 was read as USP30 block 22 and USP17 inh 37*.
COc1ccc(C(C)=O)cc1COC(=O)c1ccc2c(c1)S(=O)(=O)N=C1CCCCCN12 was read as USP30 block 38* and USP17 inh 45*.
Screening CCC(=O)Nc1ccc2nc(SCC(=O)Nc3cc(C)cc(C)c3)sc2c1 returned USP30 block -81 and USP17 inh -2.
For Cn1cc(NC(=O)Nc2cccc3ccccc23)c2ccccc21 the results were USP30 block -60 and USP17 inh 63*.
Screening COc1cc(O)cc2c1C(=O)OC(C)CCCCCCC2 (stereo not drawn) returned USP30 block 37* and USP17 inh 40*.
For COc1cc(O)c2c(c1CC=C(C)C)OC(c1ccc(O)cc1)CC2=O (stereo not drawn) the results were USP30 block -30 and USP17 inh -46.
`Cc1cccc(NC(=O)CC2C(=O)Nc3nc(-c4ccccc4)nn32)c1` (stereo not drawn) gave USP30 block 31* and USP17 inh 16.
Screening CN(CC(=O)NC(C(N)=O)c1ccccc1)Cc1ccccc1 (stereo not drawn) returned USP30 block 11 and USP17 inh 6.
COc1ccc(CCNC(=O)c2ccccc2N2C(=O)N3CCc4c([nH]c5ccc(OC)cc45)[C@@]3(C)C2=O)cc1 was read as USP30 block 41* and USP17 inh 43*.
Screening CCc1ccc(OC)c(S(=O)(=O)N2c3ccccc3CC2C)c1 (stereo not drawn) returned USP30 block 9 and USP17 inh 9.
